Nrf2 block = Nrf2 qHTS screen for inhibitors; hit rate 2.1% among 360,000; AID 504444, 2011; Potency, µM (series often up to 46 µM), actives largely listed as inhibitors; A549 ARE-Fluc reporter, luciferase luminescence, 18-24 h; also: nearly all actives have a fitted effect of over 60% in size
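Nrf2 activity is the BugLite luminescence, read 15 min after reagent at room temperature, following CellTiter-Fluor cytotoxicity readout (30 min, 37C). Compound titrations were applied for 18-24 h to 5000 A549 ARE_Fluc cells/well in 5% FBS OPTI-MEM.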
A549 tox = Nrf2 qHTS screen for inhibitors: counterscreen for cytotoxicity; A549 ARE-Fluc cells, CellTiter-Fluor viability, 18-24 h; hit rate 0.16% among 390,000; Potency, µM (top dose mostly 46 µM), usual class: inhibitors
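A549 ARE_Fluc cells in 5% FBS OPTI-MEM were exposed to compounds in concentration-response for 18-24 h at 37 deg C. Viability was read by CellTiter-Fluor fluorescence (Ex 405/Em 525) after 30 min, before the luciferase read.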
12-LOX inh = Primary qHTS assay for inhibitors of human arachidonate 12S-lipoxygenase (ALOX12): Round 2; Polyunsaturated fatty acid lipoxygenase ALOX12 (Homo sapiens), P18054; purified 12hLO, xylenol orange hydroperoxide absorbance; Potency, µM (series often up to 108 µM), usual class: inhibitors; hit rate 1.1% among 580,000; AID 1671190, 2021
Target sequence (P18054 whole entry, looked up): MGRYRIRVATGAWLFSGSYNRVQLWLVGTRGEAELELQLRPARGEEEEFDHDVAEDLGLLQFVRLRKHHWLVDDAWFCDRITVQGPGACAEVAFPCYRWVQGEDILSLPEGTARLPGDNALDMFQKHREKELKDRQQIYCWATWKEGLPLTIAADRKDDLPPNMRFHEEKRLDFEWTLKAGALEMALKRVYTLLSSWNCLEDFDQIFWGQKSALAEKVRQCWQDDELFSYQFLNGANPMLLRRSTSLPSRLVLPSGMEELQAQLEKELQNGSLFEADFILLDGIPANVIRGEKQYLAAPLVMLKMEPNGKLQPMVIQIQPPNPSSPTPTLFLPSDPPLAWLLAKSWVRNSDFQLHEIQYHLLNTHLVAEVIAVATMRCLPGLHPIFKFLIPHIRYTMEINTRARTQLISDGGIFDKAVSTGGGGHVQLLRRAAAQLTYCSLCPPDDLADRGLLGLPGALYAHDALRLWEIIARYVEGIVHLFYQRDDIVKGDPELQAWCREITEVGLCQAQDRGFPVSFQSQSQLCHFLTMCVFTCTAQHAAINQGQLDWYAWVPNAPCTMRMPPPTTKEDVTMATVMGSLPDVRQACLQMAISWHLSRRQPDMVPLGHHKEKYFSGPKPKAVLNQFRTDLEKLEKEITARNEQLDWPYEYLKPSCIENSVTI
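Purified human 12hLO at 150 nM in 25 mM Hepes, 0.01% Triton X-100, pH 7.0, preincubated 15 min at room temperature with compound. Reaction started with 40 uM arachidonic acid, 30 min at room temperature. Hydroperoxide measured by Fe-xylenol orange, 573/405 nm absorbance ratio.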
Nrf2 ARE act = qHTS of Nrf2 Activators | AREc32 ARE-luciferase reporter (MCF7-derived line), luminescence, 24 h | Potency, µM (highest dose often 46.1 µM), usual class: activators | hit rate 0.31% among 410,000 | AID 624171, 2012; also: nearly all actives have a fitted effect of over 65% in size
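Cells of the AREc32 ARE-luciferase line are plated in OPTI-MEM containing 5% FBS and left overnight at 37 deg C. Compounds are pinned in, incubation continues 24 hr, and firefly luciferase signal is then measured.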
LDHA block = qHTS assay for inhibitors of human lactate dehydrogenase; activity change, % (values are at about 110 or 230 µM); hit rate 0.15% among 480,000; purified LDHA, NADH/diaphorase-resazurin fluorescence; active compounds read low; AID 1347041, 2019; L-lactate dehydrogenase A chain (Homo sapiens), P00338; in the data active = activity change below about -30%; inconclusive = mostly about -25% to -30%
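Resorufin fluorescence (ex540/em590), read at 0 and 20 min after diaphorase/resazurin addition, reports the NADH left after a 5 min room-temperature reaction of 2 nM human LDH5 with 0.06 mM NADH and 0.2 mM pyruvate.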
mIDH1 inhibitor = qHTS for Inhibitors of mutant isocitrate dehydrogenase 1 (IDH1): qHTS; Potency, µM (titrated, usually from 76.6 µM), hits mostly inhibitors; hit rate 0.093% among 390,000; IDH1-R132H enzyme, NADPH consumption, diaphorase/resazurin fluorescence; also: nearly all actives have a fitted effect of over 65% in size
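IDH1-R132H (0.5 ug/mL) preincubated 30 min with compound, then NADPH (0.016 mM) and alpha-KG (2 mM) added; 80 min at RT, pH 7.5. Remaining NADPH coupled via diaphorase/resazurin to fluorescence (540/590 nm); concentration-response curves normalized to no-enzyme control.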
A number is an active result; 0 = inactive; ? = inconclusive; - = no result shown; ! = not active in a repeat; [ ] = another dose, or the depositor's remark. In the library only some 2.7% were active in any assay of this set; here they are far more common. Unless noted, calls follow the shape of the dose curve; as a rule, active = well fitted curve in the direction sought with a large enough effect; inconclusive = small, poorly fitted or top-dose-only effect, or another doubt; inactive = no such curve, though single readings can be large; an effect the other way counts as inactive or inconclusive.

SMILES | Nrf2 block | A549 tox | 12-LOX inh | Nrf2 ARE act | LDHA block | mIDH1 inhibitor
CN1CC=C2C(C#N)=C(N)C(C#N)(C#N)[C@H](c3cccs3)[C@H]2C1 | 0 | 0 | - | 0 | 0 | 0
CC1CN(Cc2ccccc2)c2ccccc2NC1=S (stereo not drawn) | 0 | 0 | 35µM | 0 | 0 | 0
O=C(Nc1cccc(C(F)(F)F)c1)O[C@@H]1CO[C@H]2[C@@H]1OC[C@@H]2NC(=S)NC1CCCCC1 | - | - | 45µM | - | - | -
Cc1ccc(CNC(=O)c2nn(C)c3c2CSc2ccccc2-3)cc1 | - | - | 0 | - | 0 | -
COc1ccc(CNC(=O)Cc2c(C)c3ccc(OC)c(OC)c3oc2=O)c(OC)c1 | - | - | ? | - | 0 | -
COc1nn(C)c2nc(C)c(CCC(=O)NC(C)C3CC3)c(C)c12 (stereo not drawn) | - | - | 0 | - | 0 | -
CCC(C)[C@H](NC(=O)[C@@H]1Cc2ccccc2CN1)C(=O)Nc1cccc(C)c1 (stereo partly drawn) | - | - | 0 | - | 0 | -
COc1ccc(NS(=O)(=O)c2ccc(NC(=S)NC(=O)c3cccc(F)c3)cc2)nn1 | 0 | 0 | 40µM | 0 | 0 | 0
CCCN1CCN(c2cc(C(=O)O)c3cc(NC(=O)c4ccccc4C)ccc3n2)CC1 | - | - | ? | - | 0 | -
O=C(Nc1cccc(F)c1)c1ccc(S(=O)(=O)NCC2CCCO2)cc1 (stereo not drawn) | 20.6µM | 0 | 0 | 0 | 0 | 0
CCOC(=O)c1[nH]c(=S)n(-c2ccccc2)c1C(=O)OCC | - | - | 7.1µM | 0 | 0 | 0
CC(C)c1ccc(C2C(C#N)=C(SCC(N)=O)NC3=C2C(=O)CCC3)cc1 (stereo not drawn) | - | - | 44.7µM | - | 0 | -
COc1cnc(-c2ccccn2)nc1N(C)C | 8.2µM | ? | 0 | 0[9.22 µM] | 0 | 0
CCCc1nn2cc(-c3ccc(C)c(C)c3)nc2s1 | ? | 0 | 0 | 0 | 0 | 0
O=C(Nc1ccn(Cc2ccccc2F)n1)c1ccc(COc2ccccc2Cl)cc1 | 18.4µM | 0 | 0 | 0 | 0 | 0
Cc1cccc(N2CCN(c3cc(C(=O)O)c4cc(NC(=O)C(C)(C)C)ccc4n3)CC2)c1 | - | - | 14.1µM | - | 0 | -
Cc1ccc(C(=O)O)cc1N1C(=O)c2cccc3c([N+](=O)[O-])ccc(c23)C1=O | 0 | 0 | 5µM | ? | 0 | 0
O=C(O)Cn1cnc2c(OCc3ccccc3)ncnc21 | 0 | 0 | 0 | 0 | 0 | 0
O=C(/C=C/c1ccc([N+](=O)[O-])s1)N1CCCC1 | 21µM | 0 | 0 | ? | 0 | 0
CCOC(=O)c1c(-c2ccccc2)csc1NC(=O)C(C)NCCCN1CCOCC1 (stereo not drawn) | 0 | 0 | 0 | 0 | -34 | 0
CCc1ccc(Nc2nc3ccccc3nc2NS(=O)(=O)c2ccccc2)cc1 | 23µM | 0 | ? | 0 | 0 | 0
COC(=O)C1=C(Nc2ccc(C)cc2)C=C(C)C(C(=O)OC)C1c1ccc(OC)cc1 (stereo not drawn) | 0 | - | 0 | 0 | 0 | 0
CC(=O)Nc1ccc(S(=O)(=O)Nc2nc3ccccc3nc2Nc2cccc(C)c2)cc1 | - | - | 0 | - | 0 | -
Cc1ccc(COC(=O)c2ccccc2Sc2ccccc2C#N)cc1 | - | - | 0 | - | 0 | -
CC1=C(C)CC(C(=O)NCc2ccncc2)C(C(=O)O)C1 (stereo not drawn) | - | - | 0 | - | 0 | -
SMILES | Nrf2 block | A549 tox | 12-LOX inh | Nrf2 ARE act | LDHA block | mIDH1 inhibitor
CC(C)C(=O)Oc1ccc2c(=O)c(-c3ccc(Cl)cc3)coc2c1 | - | - | ? | - | 0 | -
CNC(=O)CSc1nc2cc(S(=O)(=O)Nc3ccc(OC)cc3)ccc2o1 | 0 | 0 | 0 | 0 | 0 | 0
O=S(=O)(Nc1ccc(O)c(Sc2nc3ccccc3s2)c1)c1cc(Cl)ccc1Cl | 0 | 0 | 10µM | 0 | 0 | 0
O=C(N/N=C(\c1ccccc1)c1ccccn1)c1ccccc1Cl | ? | 0 | 0 | ? | 0 | 0
O=c1cc(O)c2sc3nc(-c4cccs4)cc(-c4cccs4)c3c2[nH]1 | - | - | 10µM | - | 0 | -
Cc1cnc(C(=O)N2CCOCC(CO)C2)cn1 (stereo not drawn) | - | - | 50µM | - | - | -
Cc1nc([N+](=O)[O-])c(Br)n1Cc1ccc(Cl)c(Cl)c1 | 16µM | ? | 0 | 0 | 0 | ?
CSc1nc2nccc(/C=C\c3ccccc3)n2n1 | ? | 0 | 0 | ? | 0 | 0
COc1ccc(S(=O)(=O)N2CCN(C(=O)C3COc4ccccc4O3)CC2)cc1 (stereo not drawn) | 0 | 0 | 40µM | 0 | 0 | 0
Cc1cccc(/C=C2\CCc3ccccc3C2=O)c1 | - | - | 0 | - | 0 | -
CNC(=S)N(CCc1c(C)[nH]c2ccc(C)cc12)Cc1ccco1 | 0 | 0 | 0 | 0 | 0 | 0
Oc1ccc(CNc2ccccc2F)c2cccnc12 | ? | 0 | 2.24µM! | 0 | 0 | 0
Cc1ccc(Cl)cc1N1CCN(C(=O)CCS(=O)(=O)c2ccc3c(c2)NC(=O)CO3)CC1 | 16µM | 0 | 0 | 0 | 0 | 0
Cc1ccc(-c2ocnc2C(=O)Nc2ccc(Cl)cc2C)o1 | - | - | 0 | - | 0 | -
CCC12CN3CC(CC)(CN(C1)C(=O)c1ccccc1C3=O)C2=O | - | - | 0 | - | 0 | -
COc1ccc(OC)c(NC(=O)c2ccc(CSc3nnc(C)s3)cc2)c1 | 26µM | 0 | 0 | 0 | 0 | 0
Cc1ccc2c(=O)cc(C(=O)NCC(c3cccs3)N3CCCCC3)oc2c1C (stereo not drawn) | - | - | 0 | - | 0 | -
N#Cc1cc(-c2ccccc2)sc1N | - | - | ? | - | 0 | -
O=Cc1c[nH]c2cccc(C(=O)O)c12 | - | - | 0 | - | 0 | -
CC(Oc1ccccc1F)C(=O)Nc1cccc(-c2nc3ccccc3o2)c1 (stereo not drawn) | - | - | 0 | - | 0 | -
c1ccc(-c2ccccc2OCCCN2CCOCC2)cc1 | 0 | 0 | 0 | 0 | -30.1 | 0
CC1(C)CC[C@]2(C(=O)O)CC[C@]3(C)C(=CC[C@@H]4[C@@]5(C)CC[C@H](O[C@@H]6O[C@H](C(=O)O)[C@@H](O)[C@H](O[C@@H]7OC[C@H](O)[C@H](O)[C@H]7O)[C@H]6O)C(C)(C)[C@@H]5CC[C@]43C)[C@@H]2C1 | 21µM | ? | 0 | 0 | 0 | 0
COc1ccc(C(C(=O)NC2CCCC2)N(C(=O)c2snc(C(N)=O)c2N)c2ccccc2OC)cc1OC (stereo not drawn) | 0 | 0 | 0 | 0 | 0 | 0
CC(C(=O)NCCS(=O)(=O)c1ccc(Cl)cc1)S(=O)(=O)c1ccc(Cl)cc1 (stereo not drawn) | 9.2µM | 0 | 0 | 0 | 0 | 0
O=c1oc(-c2ccc(F)cc2)nn1CC(O)COc1ccc2ccccc2c1 (stereo not drawn) | - | - | 0 | - | -30 | -
NC(=S)N/N=C1/CCSc2ccc3ccccc3c21 | ? | 0 | 20µM | 0 | 0 | 0
COc1cc(NS(=O)(=O)c2ccc(OC)c(C)c2C)c(OC)cc1Cl | 21µM | 0 | 0 | 0 | 0 | 0
O=c1c(C=Nc2ccc(Cl)cc2)c[nH]n1-c1cccc(Cl)n1 | 0 | 0 | 0 | 0 | -52 | 0

Screening data (PubChem BioAssay)
